This passage reports Potency and fluorescent cell count results from PubChem BioAssay AID493065 (National Center for Advancing Translational Sciences (NCATS), 2011).

The other results are listed elsewhere or left out. Results filed as inconclusive are left out. Unmarked numbers belong to inactive results. Activity calls are given as the source filed them. Calls follow the shape of the dose curve; as a rule, active = well fitted activation curve with a large enough effect; inconclusive = small, poorly fitted or top-dose-only effect; inactive = flat fitted curve, though single readings scatter.

This assay in a line: Parental Cell Counter Screen Assay for Epigenetic Modulators: Hit Validation. The note with it: mouse c127i parental cells, 30 h; Potency: fluorescent cell count; fluorescent cell count: hits give high values, concentration not given here. From the text:
NIH Molecular Libraries Screening Centers Network [MLSCN] NIH Chemical Genomics Center [NCGC] MLSCN Grant: 1 X01 MH079860-01 Assay Provider: Elisabeth D. Martinez, University of Texas SW Medical Center NCGC Assay Overview: This assay is a counter screen for the Locus Derepression (LDR) assay (PubChem AID 1865). The LDR assay detects the derepression of a GFP reporter that is stably integrated in a region of the genome of murine c127i mammary cells that is presumably silenced. Compounds that cause derepression of the locus to express GFP are identified by enumerating GFP positive cells using a laser-scanning microplate cytometer. […] Compounds active in the parental c127i cells are likely fluorescent.
NCGC Assay Protocol Summary: Three hundred cells in 5 uL per well were dispensed into black, clear-bottom 1536-well plates. Twenty-three nL compound was transferred to the assay plate and cells were incubated 30 hours at 37 C. Medium was removed, cells were washed two times with PBS, and fluorescent cells were enumerated as objects between the sizes of 20 to 120 um width and depth using a laser-scanning microplate imager (Acumen Explorer Ex3, TTP Labtech). For further details, see Johnson, RL, Huang, W, Jadhav, A, Austin, CP, Inglese, J, Martinez, ED (2008). A quantitative high-throughput screen identifies potential epigenetic modulators of gene expression. Anal Biochem 375: 237-48.

With `Cc1cccn2c(=O)c(/C=C3\SC(=S)N(CC(C)C)C3=O)c(NCCCOC(C)C)nc12`, the Potency was 2510 nM (active). As for `Cc1ccc(/C=N/NC(=S)Nc2cccc(S(=O)(=O)N(C)C)c2)o1`, the fluorescent cell count is 2%.
